Measured values: PubChem BioAssay (EPA / NIEHS)
Activity calls are given as the source filed them. How the source made its calls: active means hit-call score of the fitted dose curve at least 0.9, where 1 is the maximum; inactive means score below 0.9.

Tests used:
Conditions in all cases: mRNA level, 48 h; actives raise or lower the signal
[1] = read-out: Potassium channel subfamily K member 1 (KCNK1), KCNK1 (gene 3775); assay: LTEA_HepaRG_KCNK1: Life Technologies and Expression Analysis (LTEA) Assay for Potassium channel subfamily K member 1 (KCNK1) using HepaRG (AID 2283511)
Summary of the method: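 Differentiated HepaRG cells, 48 h exposure in serum-free induction medium with 0.5% DMSO; 8 concentrations, half-log from 100 uM, duplicate. KCNK1 mRNA by qRT-PCR, normalized to ACTB, GAPDH, POLR2A; bidirectional fit vs DMSO.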

[2] = read-out: Keratin 19 (KRT19), KRT19 (gene 3880); assay: LTEA_HepaRG_KRT19: Life Technologies and Expression Analysis (LTEA) Assay for Keratin 19 (KRT19) using HepaRG (AID 2283512)
Summary of the method: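 KRT19 transcript levels, measured by Fluidigm qRT-PCR against three housekeeping genes, are fitted for gain or loss of signal relative to DMSO. Human HepaRG cells receive test chemicals (top 100 uM, half-log steps, 0.5% DMSO) for 48 hours.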

[3] = read-out: JUN Transcription Factor, JUN (gene 3725); assay: LTEA_HepaRG_JUN: Life Technologies and Expression Analysis (LTEA) Assay for JUN Transcription Factor using HepaRG (AID 2283513)
Summary of the method: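 Cells plated 48 h, medium switched to serum-free induction medium, then dosed 48 h (100 uM top, half-log dilutions, 0.5% DMSO). RNA isolated; JUN measured by qRT-PCR against three housekeeping genes; gain or loss fitted relative to DMSO.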

[4] = read-out: Lipase C (LIPC), LIPC (gene 3990); assay: LTEA_HepaRG_LIPC: Life Technologies and Expression Analysis (LTEA) Assay for Lipase C (LIPC) using HepaRG (AID 2283514)
Summary of the method: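 HepaRG cells, 48 h after plating, treated in duplicate for 48 h in serum-free induction medium over 8 half-log concentrations from 100 uM, 0.5% DMSO. LIPC mRNA by TaqMan qRT-PCR normalized to ACTB/GAPDH/POLR2A; bidirectional fit versus DMSO.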

[5] = read-out: Lipoprotein lipase (LPL), LPL (gene 4023); assay: LTEA_HepaRG_LPL: Life Technologies and Expression Analysis (LTEA) Assay for Lipoprotein lipase (LPL) using HepaRG (AID 2283515)
Summary of the method: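 Differentiated HepaRG cells, plated 48 h, then exposed 48 h in serum-free induction medium to 8 concentrations (top 100 uM, half-log steps) in 0.5% DMSO, duplicate. LPL mRNA measured by qRT-PCR, normalized to ACTB, GAPDH and POLR2A.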

[6] = read-out: MicroRNA 122 (MIR122), gene 406906; assay: LTEA_HepaRG_MIR122: Life Technologies and Expression Analysis (LTEA) Assay for MicroRNA 122 (MIR122) using HepaRG (AID 2283516); further: the transcript read is the microRNA miR-122
Summary of the method: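 HepaRG plated 48 h, switched to serum-free induction medium, then treated in duplicate for 48 h (100 uM top, half-log steps, 0.5% DMSO vehicle). RNA isolated, qRT-PCR performed, concentration-response fitted both directions relative to DMSO.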

[7] = read-out: matrix metalloproteinase-10 (MMP10), MMP10 (gene 4319); assay: LTEA_HepaRG_MMP10: Life Technologies and Expression Analysis (LTEA) Assay for matrix metalloproteinase-10 (MMP10) using HepaRG (AID 2283517)
Summary of the method: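 Differentiated HepaRG cells in serum-free induction medium exposed 48 h in duplicate to 8-point half-log series up to 100 uM in 0.5% DMSO. mRNA quantified by qRT-PCR, normalised to ACTB, GAPDH, POLR2A; bidirectional fit versus DMSO.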

MYC, MYC (gene 4609) = assay: LTEA_HepaRG_MYC: Life Technologies and Expression Analysis (LTEA) Assay for MYC using HepaRG (AID 2283518)
Summary of the method: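 HepaRG, ~100,000 cells/well, collagen I; 48 h plating; serum-free induction medium; 48 h dosing, duplicate, 100 uM top, half-log, 0.5% DMSO; total RNA → qRT-PCR MYC; gain/loss fit vs DMSO.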

[8] = read-out: matrix metalloproteinase-3 (MMP3), MMP3 (gene 4314); assay: LTEA_HepaRG_MMP3: Life Technologies and Expression Analysis (LTEA) Assay for matrix metalloproteinase-3 (MMP3) using HepaRG (AID 2283519)
Summary of the method: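 HepaRG cells (~100,000/well) in serum-free induction medium were dosed in duplicate for 48 h with an 8-point half-log series from 100 uM, 0.5% DMSO. MMP3 mRNA was quantified by Fluidigm TaqMan qRT-PCR, normalized to three housekeeping genes.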

[9] = read-out: Nuclear factor NF-kappa-B p105 subunit (Homo sapiens) (UniProt P19838); assay: LTEA_HepaRG_NFKB1: Life Technologies and Expression Analysis (LTEA) Assay for Nuclear Factor Kappa B Subunit 1 (NFKB1) using HepaRG (AID 2283521);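 further: TaqMan qRT-PCR transcript normalised to ACTB GAPDH and POLR2A housekeeping genes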
Summary of the method: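 Differentiated human HepaRG cells were exposed for 48 h in serum-free induction medium to eight concentrations (top 100 uM, half-log steps, 0.5% DMSO), in duplicate. NFKB1 mRNA was measured by TaqMan qRT-PCR, normalized to ACTB/GAPDH/POLR2A, and fitted bidirectionally against DMSO.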

[10] = read-out: Protein phosphatase 2A (PPP2R4), PTPA (gene 5524); assay: LTEA_HepaRG_PPP2R4: Life Technologies and Expression Analysis (LTEA) Assay for Protein phosphatase 2A (PPP2R4) using HepaRG (AID 2283522)
Summary of the method: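 Readout is PPP2R4 transcript level by microfluidic qRT-PCR after 48 h chemical treatment of human HepaRG liver cells. Concentrations spanned 100 uM downward in half-log steps; gain or loss of signal was fitted relative to DMSO.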

[11] = read-out: Phosphatase and tensin (PTEN), PTEN (gene 5728); assay: LTEA_HepaRG_PTEN: Life Technologies and Expression Analysis (LTEA) Assay for Phosphatase and tensin (PTEN) using HepaRG (AID 2283523)
Summary of the method: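 HepaRG cells, 48 h after plating, exposed in duplicate for 48 h in serum-free induction medium to 8 half-log concentrations up to 100 uM (0.5% DMSO). PTEN mRNA by qRT-PCR, normalized to ACTB, GAPDH, POLR2A; bidirectional fit versus DMSO.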

[12] = read-out: solute carrier (SLC22A1), SLC22A1 (gene 6580); assay: LTEA_HepaRG_SLC22A1: Life Technologies and Expression Analysis (LTEA) Assay for solute carrier (SLC22A1) using HepaRG (AID 2283524)
Summary of the method: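 Differentiated human HepaRG cells in serum-free induction medium, exposed 48 h in duplicate to 8-point half-log series from 100 µM top in 0.5% DMSO. SLC22A1 mRNA by TaqMan qRT-PCR normalized to ACTB, GAPDH, POLR2A; bidirectional fit versus DMSO.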

[13] = read-out: Pyruvate Dehydrogenase Kinase 4 (PDK4), PDK4 (gene 5166); assay: LTEA_HepaRG_PDK4: Life Technologies and Expression Analysis (LTEA) Assay for Pyruvate Dehydrogenase Kinase 4 (PDK4) using HepaRG (AID 2283525)
Summary of the method: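 HepaRG cells plated 48 h, then switched to serum-free induction medium and exposed in duplicate for 48 h to 8 half-log concentrations from 100 uM in 0.5% DMSO. PDK4 mRNA measured by qRT-PCR, normalized to ACTB, GAPDH and POLR2A; bidirectional fit versus DMSO.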

[14] = read-out: NAD(P)H dehydrogenase [quinone] 1 (NQO1), NQO1 (gene 1728); assay: LTEA_HepaRG_NQO1: Life Technologies and Expression Analysis (LTEA) Assay for NAD(P)H dehydrogenase [quinone] 1 (NQO1) using HepaRG (AID 2283526)
Summary of the method: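 HepaRG, 48 h post-plating → serum-free induction medium → test chemical 48 h (duplicate, 100 uM top, half-log x8, 0.5% DMSO) → RNA isolation → qRT-PCR, ACTB/GAPDH/POLR2A normalization; bidirectional curve fit vs DMSO baseline.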

[15] = read-out: Nuclear factor erythroid 2-related factor 2 (Homo sapiens) (UniProt Q16236); assay: LTEA_HepaRG_NFE2L2: Life Technologies and Expression Analysis (LTEA) Assay for Nuclear factor erythroid 2-related factor 2 (NFE2L2) Transcription Factor using HepaRG (AID 2283527);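 further: TaqMan qRT-PCR transcript level normalised to ACTB GAPDH and POLR2A housekeeping genes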
Summary of the method: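 Differentiated human HepaRG cells, serum-free induction medium, exposed 48 h in duplicate to eight half-log concentrations up to 100 uM in 0.5% DMSO. NFE2L2 mRNA by Fluidigm TaqMan qRT-PCR, normalised to ACTB, GAPDH, POLR2A; bidirectional change versus DMSO.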

[16] = read-out: succinate dehydrogenase complex iron sulfur subunit B (SDHB), SDHB (gene 6390); assay: LTEA_HepaRG_SDHB: Life Technologies and Expression Analysis (LTEA) Assay for succinate dehydrogenase complex iron sulfur subunit B (SDHB) using HepaRG (AID 2283528)
Summary of the method: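 HepaRG, 48 h exposure, 8-pt half-log series from 100 uM in 0.5% DMSO, duplicates. Readout: SDHB mRNA by Fluidigm qRT-PCR vs housekeeping genes; bidirectional fit relative to DMSO.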

[17] = read-out: Signal transducer and activator of transcription 3 (Homo sapiens) (UniProt P40763); assay: LTEA_HepaRG_STAT3: Life Technologies and Expression Analysis (LTEA) Assay for Signal transducer and activator of transcription (STAT3) using HepaRG (AID 2283529)
Summary of the method: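 Differentiated HepaRG cells, serum-free induction medium, dosed 48 h in duplicate, 8 half-log concentrations from 100 uM in 0.5% DMSO. STAT3 mRNA by qRT-PCR, normalised to ACTB, GAPDH, POLR2A; bidirectional fit versus DMSO.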

[18] = read-out: solute carrier (SLCO1B1), SLCO1B1 (gene 10599); assay: LTEA_HepaRG_SLCO1B1: Life Technologies and Expression Analysis (LTEA) Assay for solute carrier (SLCO1B1) using HepaRG (AID 2283530)
Summary of the method: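 HepaRG, serum-free induction medium, 48 h dosing, 8-pt half-log from 100 uM, 0.5% DMSO vehicle, duplicates. Readout: SLCO1B1 mRNA, qRT-PCR, ACTB/GAPDH/POLR2A normalization; up or down fit vs DMSO.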

[19] = read-out: Paternally Expressed 10 (PEG10), PEG10 (gene 23089); assay: LTEA_HepaRG_PEG10: Life Technologies and Expression Analysis (LTEA) Assay for Paternally Expressed 10 (PEG10) using HepaRG (AID 2283520)
Summary of the method: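 HepaRG, 48 h post-plating → serum-free induction medium → 48 h chemical exposure (duplicate, 8-pt, max 100 uM, half-log, 0.5% DMSO) → lysis in RLT → TaqMan qRT-PCR for PEG10, ACTB/GAPDH/POLR2A normalisation.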

Measured: AC50

Sequence of Signal transducer and activator of transcription 3 (Homo sapiens) (P40763 whole entry, looked up): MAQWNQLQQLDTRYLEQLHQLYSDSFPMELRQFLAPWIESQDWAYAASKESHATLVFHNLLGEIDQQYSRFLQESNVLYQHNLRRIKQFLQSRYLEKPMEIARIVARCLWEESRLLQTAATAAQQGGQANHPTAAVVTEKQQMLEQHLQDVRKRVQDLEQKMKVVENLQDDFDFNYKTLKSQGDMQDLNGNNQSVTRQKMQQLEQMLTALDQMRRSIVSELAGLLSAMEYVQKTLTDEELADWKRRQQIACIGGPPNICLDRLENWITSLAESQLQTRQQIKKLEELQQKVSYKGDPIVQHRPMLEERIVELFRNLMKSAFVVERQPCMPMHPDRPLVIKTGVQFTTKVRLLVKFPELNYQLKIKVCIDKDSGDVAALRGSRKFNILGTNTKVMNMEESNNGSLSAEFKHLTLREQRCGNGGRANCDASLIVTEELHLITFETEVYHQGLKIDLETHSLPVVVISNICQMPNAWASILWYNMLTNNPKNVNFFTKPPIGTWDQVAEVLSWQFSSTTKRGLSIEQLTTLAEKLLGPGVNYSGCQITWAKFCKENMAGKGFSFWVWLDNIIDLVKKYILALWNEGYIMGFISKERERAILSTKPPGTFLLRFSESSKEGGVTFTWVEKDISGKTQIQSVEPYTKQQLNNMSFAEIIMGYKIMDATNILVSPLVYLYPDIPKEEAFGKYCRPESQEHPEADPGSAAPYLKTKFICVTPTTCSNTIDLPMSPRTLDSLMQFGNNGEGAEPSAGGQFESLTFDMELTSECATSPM
Sequence of Nuclear factor NF-kappa-B p105 subunit (Homo sapiens) (P19838 whole entry, looked up): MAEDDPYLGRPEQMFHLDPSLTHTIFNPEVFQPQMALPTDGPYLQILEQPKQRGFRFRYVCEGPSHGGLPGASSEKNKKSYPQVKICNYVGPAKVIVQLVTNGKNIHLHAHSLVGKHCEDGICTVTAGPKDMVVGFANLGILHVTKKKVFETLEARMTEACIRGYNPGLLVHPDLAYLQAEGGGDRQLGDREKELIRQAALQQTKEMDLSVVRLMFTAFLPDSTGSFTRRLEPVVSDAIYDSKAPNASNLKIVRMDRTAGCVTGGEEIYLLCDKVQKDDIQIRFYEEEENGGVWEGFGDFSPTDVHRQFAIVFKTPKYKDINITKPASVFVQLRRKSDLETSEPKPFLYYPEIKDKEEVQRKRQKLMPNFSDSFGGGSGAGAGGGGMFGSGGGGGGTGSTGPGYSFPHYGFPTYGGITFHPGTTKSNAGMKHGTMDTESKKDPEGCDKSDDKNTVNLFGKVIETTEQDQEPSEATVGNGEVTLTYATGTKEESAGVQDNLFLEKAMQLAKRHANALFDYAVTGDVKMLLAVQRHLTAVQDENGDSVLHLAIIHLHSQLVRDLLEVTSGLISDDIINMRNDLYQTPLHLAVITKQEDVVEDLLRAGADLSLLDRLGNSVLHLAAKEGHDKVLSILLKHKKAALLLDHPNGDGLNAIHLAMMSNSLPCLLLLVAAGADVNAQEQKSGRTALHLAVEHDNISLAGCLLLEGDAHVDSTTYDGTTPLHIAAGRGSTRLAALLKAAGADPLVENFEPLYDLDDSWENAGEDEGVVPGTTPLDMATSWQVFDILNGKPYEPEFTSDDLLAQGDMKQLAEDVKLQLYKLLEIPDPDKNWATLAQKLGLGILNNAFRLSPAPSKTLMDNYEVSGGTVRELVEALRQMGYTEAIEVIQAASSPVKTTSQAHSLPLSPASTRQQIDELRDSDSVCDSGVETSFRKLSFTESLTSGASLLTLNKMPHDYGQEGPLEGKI
Sequence of Nuclear factor erythroid 2-related factor 2 (Homo sapiens) (Q16236 whole entry, looked up): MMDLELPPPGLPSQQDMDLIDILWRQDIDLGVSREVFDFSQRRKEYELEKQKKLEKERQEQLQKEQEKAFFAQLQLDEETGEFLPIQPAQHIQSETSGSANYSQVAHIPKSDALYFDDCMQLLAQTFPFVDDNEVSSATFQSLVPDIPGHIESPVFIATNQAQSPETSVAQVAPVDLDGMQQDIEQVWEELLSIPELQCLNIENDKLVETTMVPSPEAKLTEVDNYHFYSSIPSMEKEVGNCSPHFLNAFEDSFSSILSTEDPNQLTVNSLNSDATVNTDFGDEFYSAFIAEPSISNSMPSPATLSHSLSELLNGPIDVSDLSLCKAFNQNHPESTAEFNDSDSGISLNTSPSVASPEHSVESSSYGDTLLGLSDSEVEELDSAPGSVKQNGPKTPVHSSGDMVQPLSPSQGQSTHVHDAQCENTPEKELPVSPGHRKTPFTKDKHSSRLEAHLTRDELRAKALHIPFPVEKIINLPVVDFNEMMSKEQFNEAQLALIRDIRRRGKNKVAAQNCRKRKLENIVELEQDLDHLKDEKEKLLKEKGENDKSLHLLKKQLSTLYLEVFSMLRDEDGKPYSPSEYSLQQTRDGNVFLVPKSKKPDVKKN

CCOc1ccc(C(C)(C)COCc2cccc(Oc3ccccc3)c2)cc1
not listed: [19]
inactive: all other assays above

Cc1ccc([N+](=O)[O-])cc1C
not listed: [19]
inactive: all other assays above

CCC(C)(C)c1ccc(O)cc1
not listed: [19]
inactive: all other assays above

ClC1=C(Cl)C2(Cl)C3C(Cl)C(Cl)CC3C1(Cl)C2(Cl)Cl (stereo not given)
active: [4] 43.7 µM | MYC, MYC (gene 4609) 50 µM | [8] 23.6 µM
not listed: [19]
inactive: all other assays above

CCCCN(CCCC)N=O
not listed: [19]
inactive: all other assays above

O=[N+]([O-])c1ccc(Cl)c(Cl)c1
not listed: [19]
inactive: all other assays above

CCC1(c2ccccc2)C(=O)N=C(O)NC1=O (stereo not given)
not listed: [19]
inactive: all other assays above

O=[N+]([O-])c1ccccc1
not listed: [19]
inactive: all other assays above

CCN(CC)c1ccccc1
inactive: all assays above

Cc1ccc(N)cc1N
active: [13] 36.3 µM
not listed: [19]
inactive: all other assays above

c1cc2c3c(cccc3c1)CC2
not listed: [19]
inactive: all other assays above

CCOC(=O)c1ccccc1C(=O)OCC
not listed: [19]
inactive: all other assays above

CCCCCCCc1ccc(O)cc1
not listed: [19]
inactive: all other assays above

CCNc1nc(Cl)nc(NC(C)(C)C)n1
active: [2] 10.7 µM | [19] 17.4 µM
inactive: all other assays above

O=C(O)C1C(C(=O)O)C2(Cl)C(Cl)=C(Cl)C1(Cl)C2(Cl)Cl (stereo not given)
not listed: [19]
inactive: all other assays above

O=P1(N(CCCl)CCCl)NCCCO1 (stereo not given)
not listed: [19]
inactive: all other assays above

CC(C)(C)OOC(C)(C)C
not listed: [19]
inactive: all other assays above

c1ccc(OP(Oc2ccccc2)Oc2ccccc2)cc1
not listed: [19]
inactive: all other assays above

[N-]=[N+]=[N-]
active: [2] 64.8 µM | [4] 81.1 µM | [5] 72.3 µM | MYC, MYC (gene 4609) 80 µM | [13] 71.7 µM | [16] 50 µM
not listed: [19]
inactive: all other assays above

Cc1ccc(O)cc1C
not listed: [9] | [15]
inactive: all other assays above

CN(C)C(=O)Cl
not listed: [19]
inactive: all other assays above
